Measured values taken from PubChem BioAssay (NCI).
“And” between values parts separate entries of the source, which are not always exact repeats. Equal entries are not always repeated. Compounds without any hit were thinned out: in the full panel of roughly 83,000, 20% have a hit.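 The endpoint reported here, percent growth, reads 100 for growth as untreated, 0 for no net growth and -100 for all cells dead.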 Unmarked numbers belong to inactive results. The source made the active and inactive calls. How the source made its calls: active means growth percent below 10; inactive means the rest.

Test system: MDA-MB-468 breast
Test: NCI-60 one-dose screen, 48 h (100 = growth as untreated, 0 = no growth, -100 = all killed)
Conditions: 10 µM unless noted

Row | Compound | growth
1 | COc1ccc(-n2c(=S)sc3c(Cl)nc(C)nc32)c(OC)c1 | -19.6% (active)
2 | CCCCCCCCN(CCCCCCCC)CCCCCCCCCN1CCCc2cc(OC)ccc21 | 61.8%
3 | Cc1[nH]nc2ccc3nc(-c4ccc5[nH]ncc5c4)c4c(c3c12)CCCC4 | -6.72% (active)
4 | O=[N+]([O-])c1ccc(-c2noc(-c3cccs3)n2)cc1 | 56.6%
5 | COc1cc(/C=C/C(=O)c2ccc(Nc3ncnc4ccccc34)cc2)cc(OC)c1 | 28.8%
6 | CCCCCCCCCc1ccc(OC(C)=O)cc1 | 104%
7 | c1n[nH]cc1-c1nc2ccc3[nH]ncc3c2c2c1CCCC2 | 15.2%
8 | CCCN1CCN(c2ccc3nc(-c4ccc5nc(-c6cc(OC)c(OC)c(OC)c6)[nH]c5c4)[nH]c3c2)CC1 | 47.1%
9 | Nc1nc2c(c3ncccc13)C(c1cccc(Cl)c1)Cc1ncccc1-2 (configuration not stated) | 26.6%
10 | COc1ccc2c(c1)c(-c1noc(C(=O)c3cn(C)c4ccc(Br)cc34)n1)cn2C | 120%
11 | Nc1nc(N)c2c(n1)NC(c1ccccc1)C1CCc3ccccc3C1=N2 (configuration not stated) | -12.7% (active)
12 | CC[C@H]1OC(=O)[C@H](C)[C@@H](O[C@H]2C[C@@](C)(OC)[C@@H](O)[C@H](C)O2)[C@H](C)[C@@H](O[C@@H]2O[C@H](C)C[C@H](N(C)C)[C@H]2O)[C@](C)(O)C[C@H](C)CN(C)[C@H](C)[C@@H](O)[C@]1(C)O | 86.7%
13 | c1cc(C2CCCCC2)ccc1OCCCCCCN1CCNCC1 | 1.63% (active)
14 | COc1cc2c(cc1OC)-c1ccc3cc4c(cc3c1N(CCCN(C)C)C2)OCO4 | 22.3%
15 | CN1CCN(Cc2ccc(NC(=O)c3cncc(C#Cc4cnc5ccc(O[C@H]6CCOC6)nn45)c3)cc2C(F)(F)F)CC1 | -59.7% (active)
16 | Nc1ncc(-c2ccc3ncnc(N4CCc5ccc(Cl)cc54)c3c2)cc1C(F)(F)F | -36% (active)
17 | COc1c(/C(C)=N/N=c2sc(C(C)=O)nn2-c2ccc(Cl)cc2)c(Oc2ccccc2)c(OC)c2occc12 | 106% and 98.8%
18 | CC(=O)Oc1c(Cl)c(Cl)c(Cl)c(Cl)c1Cl | 113%
19 | N#CC1(O)CCCCC1 | 108%

Row | Compound | growth
20 | ClC(Cl)c1nc(-c2cccnc2)n2nc(-c3ccccc3)cc2n1 | -29.7% (active)
21 | Cc1nc(N)nc(N[C@@H](C)c2nc3cccc(NCc4ccc(C(=O)NO)cc4)c3c(=O)n2-c2ccccc2)n1 | -5.1% (active)
22 | CCOC(=O)c1ccc(NC(=O)Nc2nncs2)cc1 | 12.5%
23 | Nc1c(C(=O)Nc2cccc(Cl)c2)sc2nc3c(cc12)C(=O)CCC3 | -10.6% (active)
24 | O=C(CN(C1CCCCC1)C1CCCCC1)Nc1ccc(S(=O)(=O)c2ccc(NC(=O)CN(C3CCCCC3)C3CCCCC3)cc2)cc1 | -55.1% (active)
25 | CCC(=O)OC1=CN2C(=NC(c3ccc(N)cc3)=CC2c2cc(OC)c(OC)c(OC)c2)S1 (configuration not stated) | 25.5%
26 | Cc1ccc(F)c(NC(=O)Nc2ccc(-c3cccc4[nH]nc(N)c34)cc2)c1 | 15.7%
27 | COc1ccc(/C=C2\CCCC3=C2N=C2SC(C)=CN2C3c2ccc(OC)cc2)cc1 (configuration not stated) | 85.1%
28 | Nc1nc(N)c2cc(Sc3cccc(C(F)(F)F)c3)ccc2n1 | -4.8% (active)
29 | O=C1NCC(Nc2ccc(Br)cc2Cl)C(=O)N1 (configuration not stated) | 124%
30 | O=[N+]([O-])c1cc(-c2ccccc2)c(O)c([N+](=O)[O-])c1 | 71.5%
31 | CC(C)[N+]1(C)C2CC[C@@H]1CC(OC(=O)C(CO)c1ccccc1)C2 (some centres not stated) | 109%
32 | COC(=O)c1cc(-c2ccccc2)[nH]c1N/N=C/c1c(Cl)cccc1Cl | -7.8% (active)
33 | Cc1ccc2nc3c(nc2c1)-c1cccc2cccc-3c12 | 48.1%
34 | CC(C)OP(=O)(OC(C)C)c1ncc(-c2ccc(C(F)(F)F)cc2)c(NC2CCCCCC2)n1 | 12.8% [33.3 µM]
35 | COc1cc2nc(Cl)nc(Nc3cccc(C(=O)/C=C/c4ccccc4)c3)c2cc1OC | 68.9%
36 | NS(=O)(=O)c1ccc(-n2nc(-c3ccc(Br)cc3)ccc2=O)cc1 | 66% [100 µM]
37 | CCCCCCCCCc1ccc(OCCOCCOCCOCCOCCOCCOCCOCCOCCO)cc1 | -11.7% (active)
